# DAX1 inh-1 = inhibitors of DAX1 repression of SF-1 activated StAR promoter; HEK293T StAR-luciferase reporter, SF-1/DAX-1 repression relief; inhibition, % at 6.8 µM; 370,000 tested, 1.1% active;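 active means inhibition above the mean over all tested compounds plus 3 SD, cut at about 3.6% in these data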;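 further: 0% = DAX-1 cells with DMSO and 100% = cells lacking DAX-1 with DMSO; higher inhibition means more luminescence from relief of DAX-1 repression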
# hgDAF-12 ag = activates the H. glycines DAF-12 receptor ligand-binding domain; HEK293 GAL4-hgDAF12 UAS-luciferase reporter, agonist luminescence; normalized to butyrate control; activation, % at 6.8 µM; 370,000 tested, 1.8% active; AID 687014;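 active means activation above a cutoff set at the mean of all screened compounds plus 3 SD, cut at about 10% in these data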;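 further: 0% = DMSO wells and 100% = sodium butyrate wells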
# ssDAF-12 act = activates DAF-12 receptor from parasite S. stercoralis; AID 652126; activation, % at 6.8 µM; 370,000 tested, 1% active; HEK293 ssDAF-12/GRIP1 lit1-tk-luc reporter, luminescence; % of 3 µM dafachronic acid response;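 active means activation above the mean over all tested compounds plus 3 SD, cut at about 0.9% in these data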;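 further: 0% = DMSO-only wells and 100% = 3 µM delta7-dafachronic acid wells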
# hcDAF12 agonist = activates DAF-12 receptor from parasite H. contortus. HEK293 hcDAF-12 lit1-tk-luc reporter, luminescence; 0% DMSO, 100% Δ7-dafachronic acid. activation, % at 6.8 µM. 370,000 tested, 1.4% active. AID 652067;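 active means activation above the mean of all tested compounds plus 3 SD, cut at about 5.5% in these data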;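 further: 100% = response to 3 µM Δ7-dafachronic acid high control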
# DAX1 inh-2 = inhibits human nuclear receptor DAX1; P51843; HEK293 Gal4-DAX1 luciferase reporter, luminescence; inhibition, % at 6.75 µM; 340,000 tested, 0.99% active;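 active means inhibition above the mean over all tested compounds plus 3 SD, cut at about 4.2% in these data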;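 further: 0% = DAX1-transfected cells with DMSO and 100% = empty-vector control cells with DMSO; inhibition shows as a rise in luminescence from relieved DAX1 repression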
# Target sequence (P51843 207-470 limits assumed): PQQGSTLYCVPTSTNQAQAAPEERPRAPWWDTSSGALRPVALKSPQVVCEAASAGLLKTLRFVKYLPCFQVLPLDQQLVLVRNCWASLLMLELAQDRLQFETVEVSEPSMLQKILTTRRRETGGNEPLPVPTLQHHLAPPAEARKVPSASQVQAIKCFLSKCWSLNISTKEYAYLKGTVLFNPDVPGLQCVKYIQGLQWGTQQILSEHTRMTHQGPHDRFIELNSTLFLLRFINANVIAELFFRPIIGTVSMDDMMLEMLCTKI
# Starred values were filed as active, the others as inactive; nt = no result shown. Shown are actives, neighbours in structure and some others; about 4.1% of the full set was active somewhere.
SMILES,DAX1 inh-1,hgDAF-12 ag,ssDAF-12 act,hcDAF12 agonist,DAX1 inh-2
Cc1ccc(S(=O)(=O)c2nc(-c3ccccc3)oc2NCCCN2CCOCC2)cc1,0,11*,-1,-1,1
COC(=O)/C(C#N)=C1/C=Cc2ccccc2N1,1,10,-1,5.9*,3
COc1ccc(Cn2c(NC(=O)c3ccccc3)nc(Cc3ccccc3)c2-c2ccccc2)cc1,0,-2,0,-2,nt
CCc1ccccc1Nc1ccc(C(=O)O)cc1N,0,7,-2,2,6.6*
Cc1ccccc1C(=O)Nc1nnc(SCC(=O)NCc2ccco2)s1,8.0*,12*,0,5.9*,1
Nc1nnc(-c2ccccc2[N+](=O)[O-])o1,0,-1,-1,-1,2
C[C@@H]1ON(C)[C@H]2C[C@H]3c4cc(-c5ccc(F)cc5)ccc4CCN3C[C@@H]12,-1,2,0.9*,-1,nt
COc1ccc(C(=O)Nc2ccc(N3CCN(C)CC3)cc2)cc1,2,8,1,2,2
CCOC(=O)C(C)Sc1ccc2nnc(CCNS(=O)(=O)c3ccccc3)n2n1 (stereo unspecified),0,0,-1,-1,5.8*
O=C(c1ccc(Cl)c(S(=O)(=O)N2CCOCC2)c1)N1CCCCCC1,0,0,-1,-1,-3
CC(C)Oc1cccc(C(=O)C2CCCN(Cc3cnc(N4CCOCC4)s3)C2)c1 (stereo unspecified),-2,-5,-2,-2,-1
COC(=O)C[C@H]1CC[C@H]2[C@H](COc3ccc(NS(=O)(=O)c4cccc(F)c4)cc3C(=O)N2C)O1,-1,4,0,0,nt
Cc1cccc(NC(=O)c2cc3ccccc3oc2=O)c1,1,11*,0,4,4.3*
C/C(C=NNC(=O)CSc1nnc(-c2ccc(Cl)cc2)n1-c1ccc(C)cc1)=C\c1ccccc1,1,-3,-1,3,nt
O=C(CSc1ncccn1)Nc1cccc2ccccc12,0,3,-1,6.2*,0
Cc1ccc(-c2nnc(CCC(=O)N(C)Cc3nccs3)o2)s1,0,4,1.9*,3,0
COc1cc2cnc(CCO[C@H]3CCCCO3)cc2cc1OC,0,1,-1,-3,1
Cc1cc(C(=O)Nc2cccc(C(=O)O)c2)c(C)o1,1,6,-1,-1,0
Cc1ccc(C(=O)Oc2ccc(/C=C3\C(=N)N4N=C(N5CCOCC5)SC4=NC3=O)cc2)cc1,0,12*,-1,2,1
COc1ccc(-c2nc(SC)n(C(=O)c3ccco3)n2)cc1,1,6,-1,3,4.2*
CS(=O)(=O)c1ccc(Cl)c(NC(=O)Cc2c(F)cccc2Cl)c1,0,-2,0,5.6*,-1
Cc1ccc(NC(=O)c2ccc(NCc3ccc(F)cc3)nc2)cc1,0,1,0,0,2
c1ccc(-c2cc3ccccc3cn2)cc1,2,10,1,6.2*,3
CCOC(=O)Cc1c(-c2cccc(Br)c2)nc2c3ccccc3ccn12,-2,4,1.4*,6.1*,nt
C[C@@H]1COc2cc(Br)ccc2S(=O)(=O)N1Cc1cn(Cc2ccc(Cl)cc2)nn1,-1,0,0,0,nt
SMILES,DAX1 inh-1,hgDAF-12 ag,ssDAF-12 act,hcDAF12 agonist,DAX1 inh-2
Cc1ccc(NC(=O)OC2CC3CC2[C@H]2CCCCN2C3)cc1 (stereo partly specified),0,11*,-1,0,nt
CCOC(=O)N1CCN(C(=O)C[C@H]2C(=O)N(CCCOC)C3=CCCC[C@@]32C(=O)OCC)CC1,-1,-3,0,0,nt
O=C(CSc1nc2ccccc2s1)NC(=O)NCc1ccco1,0,2,1.4*,5,2
COC(=O)[C@]12C[C@H](CC(=O)NCc3ccc(C)o3)C(=O)N(Cc3ccc(Cl)cc3Cl)C1=C[C@H](C(C)C)O[C@@H]2C1CC1,-1,3,-1,2,nt
Brc1ccc(-c2noc(COc3ccc4ccccc4c3)n2)o1,0,1,-1,2,0
Cc1ccc(C(=O)C2CC2)c(C)c1,-1,1,3.1*,1,-1
CN(C)C(CNC(=O)CCc1nc2ccccc2s1)c1ccccc1 (stereo unspecified),0,-2,0,-2,5.5*
Cc1ccc(C(=O)Nc2ccc(Cl)cc2C(F)(F)F)c(Cl)c1,0,13*,-1,0,1
CCc1cccc(C)c1NC(=O)c1cc(=O)[nH]c2ccc(S(=O)(=O)N3CCOCC3)cc12,1,0,-1,-1,1
O=C(CN1CCOCC1)NN1CC(=O)N(c2ccc(Cl)cc2)CC1=O,0,0,-1,0,5.6*
OC(COCCOc1ccc(Br)cc1)CN1CCN(Cc2ccccc2)CC1 (stereo unspecified),-1,-1,-1,0,-1
CCCCOc1ccc(C(=O)NCCc2ccccc2)cc1,2,6,1.1*,2,3
CS(=O)(=O)N(CC(=O)Nc1ccccc1C(=O)N1CCOCC1)c1ccc(Cl)cc1,0,-2,-1,0,0
CC(C)C(=O)NNc1nc2ccccc2s1,1,9,-1,6.2*,0
COc1ccccc1CC(=O)Nc1ccc([N+](=O)[O-])cc1O,0,-1,0,1,5.9*
O=C(Nc1ccc2[nH]ncc2c1)c1ccccc1,1,7,0,3,2
Cc1ccc(NC(=O)c2ccc(Nc3ccccc3F)nc2)cc1,0,5,1.2*,2,0
Cc1ccc(S(=O)(=O)NN=C2CCc3ccccc32)cc1,0,5,1.6*,4,1
CN(C)S(=O)(=O)c1cccc(C(=O)N2CCN(Cc3ccccc3)CC2)c1,-1,0,-1,-2,1
COc1ccc(-c2ccc(SCC(=O)N3CCOCC3)nn2)cc1,1,4,-1,0,1
Cc1ccc(C2=NN(CC(=O)NCc3cccs3)C(=O)CC2)cc1,-1,-1,-2,-1,5.4*
Clc1ccc(CNCC2CCCO2)cc1 (stereo unspecified),1,-3,0,-1,1
CC(C)NC(=S)Nc1ccc2[nH]c(=O)[nH]c2c1,0,3,-1,-2,4.5*
Brc1cccc(-c2nc3c4ccccc4ccn3c2Cc2ccsc2)c1,2,5,1.8*,4,nt
O=C(c1ccc(Br)s1)N1CCc2ccccc2C1,3.9*,2,-1,2,2
COc1ccc(S(=O)(=O)c2ccc(OC)cc2)cc1,-1,-1,-1,0,0
